# High-throughput results deposited in PubChem by National Center for Advancing Translational Sciences (NCATS).
# The list is not random: actives were taken first. Their share in the collection is about 5.6%.
# PKM2 activator – PKM2 (human) enzyme activation. AID 1631. purified PKM2, Kinase-Glo ATP luminescence, activation; response scale: 0% is enzyme alone, no compound. 260,000 tested, 0.34% active. Potency, µM (doses to about 57.5 µM), for inactives: top-dose activation, hits mostly activators; note: potency is the fitted concentration of half-maximal effect; nearly all actives have a fitted effect of over 55% in size
#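 Purified hPK-M2 (>95%) run at intermediate activity with 0.1 mM ADP and 0.5 mM PEP in 50 mM imidazole pH 7.2, KCl, MgCl2; 1 h room temperature. ATP formed read by Kinase-Glo luminescence; normalized to uninhibited and no-enzyme controls.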
# Gal4-VP16 FLuc – counter-screen for ROR gamma inhibitors: Gal4-VP16 reporter; Drosophila S2 Gal4-VP16 UAS-luciferase, luminescence, 20 h; Potency, µM (titrated, usually from 53.6 µM), inactives show at the highest dose activity, negative = inhibition, most hits filed as inhibitors; 310,000 tested, 3.5% active; AID 2546;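 note: Gal4-VP16 expression switched on by copper sulfate through the metallothionein promoter; potency is the fitted concentration of half-maximal effect; nearly all actives have a fitted effect of over 50% in size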
# Six1-Eya2 blk – Six1/Eya2 interaction inhibition. Q15475+O00167. AlphaScreen GST-Six1/His-Eya2 binding, biochemical; stronger effect = lower value. activity change, % (concentration not given with the values). 360,000 tested, 0.56% active. AID 651725; in the data active = activity change below about -65%; inconclusive = mostly about -30% to -63%
# Target sequence (O00167 whole entry, looked up): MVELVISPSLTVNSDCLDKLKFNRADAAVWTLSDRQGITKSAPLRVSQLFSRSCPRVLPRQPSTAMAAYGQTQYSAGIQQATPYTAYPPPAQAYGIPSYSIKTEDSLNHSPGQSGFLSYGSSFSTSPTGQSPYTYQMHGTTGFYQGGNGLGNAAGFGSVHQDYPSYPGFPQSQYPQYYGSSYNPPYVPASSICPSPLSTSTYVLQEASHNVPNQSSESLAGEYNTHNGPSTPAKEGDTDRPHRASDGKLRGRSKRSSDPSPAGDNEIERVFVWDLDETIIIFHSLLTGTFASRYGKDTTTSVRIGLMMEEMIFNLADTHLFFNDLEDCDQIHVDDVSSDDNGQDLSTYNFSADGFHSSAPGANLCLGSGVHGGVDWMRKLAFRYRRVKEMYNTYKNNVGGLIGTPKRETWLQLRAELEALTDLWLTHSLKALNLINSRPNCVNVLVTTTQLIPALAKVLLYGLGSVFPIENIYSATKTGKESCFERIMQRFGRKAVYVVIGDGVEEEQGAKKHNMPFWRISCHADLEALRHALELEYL
# Target sequence (Q15475 whole entry, looked up): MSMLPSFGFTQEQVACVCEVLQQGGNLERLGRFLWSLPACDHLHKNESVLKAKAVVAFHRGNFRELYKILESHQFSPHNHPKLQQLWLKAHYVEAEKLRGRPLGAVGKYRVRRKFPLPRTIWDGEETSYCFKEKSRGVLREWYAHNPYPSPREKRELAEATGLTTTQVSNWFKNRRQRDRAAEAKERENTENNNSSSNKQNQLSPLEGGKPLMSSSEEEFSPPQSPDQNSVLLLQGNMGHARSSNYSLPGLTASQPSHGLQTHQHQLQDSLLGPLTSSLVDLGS
#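 Compounds are tested against tagged Six1 and Eya2 proteins bridged by glutathione donor and nickel acceptor beads; after a one-hour incubation at 37 °C without light, AlphaScreen emission is recorded.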
# RORgamma inh – blocks mouse ROR gamma transcriptional activity; P51450; Drosophila S2 Gal4-RORgamma UAS-luciferase reporter, 20 h; Potency, µM (top dose mostly 53.6 µM), without a hit: top-dose activity change, negative = inhibition, most hits filed as inhibitors; 310,000 tested, 5.4% active; note: potency is the fitted concentration of half-maximal effect; nearly all actives have a fitted effect of over 60% in size
#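 Drosophila S2 cells stably expressing Gal4-DBD/mouse RORγ fusion under metallothionein promoter plus UAS-luciferase; compound 1 h, then 700 uM CuSO4 induction for 20 h at ambient temperature; inhibition read as reduced luminescence.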
# CtBP-E1A blk – inhibitors of CtBP/E1A interaction; AlphaScreen GST-E1A/His-CtBP binding, 1536-well; stronger effect = lower value; activity change, % (concentration not given with the values); 340,000 tested, 0.49% active; AID 651724; in the data active = activity change below about -65%; inconclusive = mostly about -30% to -63%
#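 Protein mix (5X: 125 nM each GST-E1A, His-CtBP) was incubated with pinned compound 2 h at 37 deg C in dark, in 50 mM Tris pH 8.0 buffer with 300 mM NaCl. Glutathione donor and nickel acceptor beads followed; AlphaScreen signal read after 1 h.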
# * hit, by the source's call; u = inconclusive; x = not tested or not shown; [ ] = remark or other dose. Unless noted, calls come from the whole dose curve; as a rule, active = well fitted curve in the direction sought with a large enough effect; inconclusive = small, poorly fitted or top-dose-only effect, or another doubt; inactive = no such curve, though single readings can be large; an effect the other way counts as inactive or inconclusive. % is set by controls: 0 for no effect and ±100 for the full control effect.
SMILES,PKM2 activator,Gal4-VP16 FLuc,Six1-Eya2 blk,RORgamma inh,CtBP-E1A blk
O=C(N/N=C/c1ccccc1Cl)c1ccncc1,0%[11.5 µM],2%,2,0%,x
CCN1CCN(C2=C(NS(=O)(=O)c3ccc(NC(C)=O)cc3)C(=O)c3ccccc3C2=O)CC1,x,u,-19,u,x
CCOC(=O)/C(=C/c1c(C)n(C)c2ccc([N+](=O)[O-])cc12)C(C)=O,0%,u,7,13µM*,-14
Cc1ccc2c(CN3CCN(S(=O)(=O)c4ccccc4C(F)(F)F)CC3)cc(=O)oc2c1C,x,x,-1,x,-24
Cc1cccc2sc(NC(=O)C3CSC4(C)CCC(=O)N34)nc12 (stereo unspecified),5%,2%,0,-25%,2
COc1ccc(C)cc1Nc1n[n+](-c2ccccc2)c(-c2ccc(N(C)C)cc2)s1,-5%,5.6µM*,-12,11µM*,3
CCOC(=O)C1C(C(=O)OC)=C(C(=O)OC)c2ccccc2N1S(=O)(=O)C(F)(F)F (stereo unspecified),x,-5%,-3,0%,9
Oc1ccc2ccccc2c1/C=C/c1ccc2c(Br)cc(Br)c(O)c2n1,x,x,8,x,0
Cc1ccc(/C(=N/Nc2ncnc3ccccc23)C(=O)O)cc1,-1%,0.89µM*,-84*,0.05µM*,-77*
COc1ccc(Cc2[nH]n3c(=O)cc(C(C)C)nc3c2-c2ccccc2)cc1,-2%,10µM*,1,3.5µM*,2
Cc1ccc(NC(N)=S)cc1C,9%,u,2,u,2
CC(C)CC1NC(=O)C(CCCN)NC(=O)C(C(C)C)NC(=O)C2CCCN2C(=O)C(Cc2ccccc2)NC(=O)C(CC(C)C)NC(=O)C(CCCN)NC(=O)C(C(C)C)NC(=O)C2CCCN2C(=O)C(Cc2ccccc2)NC1=O (stereo unspecified),x,0.28µM*,x,0.089µM*,x
CCCN1C(=O)/C(=C2/C=Cc3ccccc3N2CC)SC1=S,x,8%,-76*,3%,-76*
NS(=O)(=O)c1ccc(CNC(=O)c2ccc(NS(=O)(=O)c3ccc4[nH]c(=O)[nH]c4c3)cc2)cc1,x,x,4,x,3
COc1ccccc1NC(=O)CSc1nnc(-c2ccc(C)cc2)o1,3%,19%,3,3%,4
CN(C(=O)COC(=O)C(C)(C)Oc1ccc(Cl)cc1)c1c(N)n(Cc2ccccc2)c(=O)[nH]c1=O,x,x,8,x,-23
Cc1cc([N+](=O)[O-])nn1CC(=O)N/N=C/c1ccccc1F,-2%,4%,-3,-4%,-4
O=C(COC(=O)c1cccc2c1C(=O)c1ccccc1C2=O)NC1CCCCC1,13%,-11%,u,u,u
Cc1nn(-c2ccccc2)c(N)c1Sc1cccc([N+](=O)[O-])c1,-3%,-14%,-15,17%,x
C[C@@H](C[C@@H](O)[C@H](O)C(C)(C)O)[C@@H]1CC[C@]2(C)C3=CC[C@H]4C(C)(C)C(=O)CC[C@]4(C)[C@H]3CC[C@@]12C,-4%,u,-9,4.5µM*,x
COc1ccccc1N1CCN(C(=O)C(C)NC(=O)c2cccc([N+](=O)[O-])c2)CC1 (stereo unspecified),x,-2%,4,4%,-13
COc1ccc(NC(=O)c2cnn(-c3ccccc3)c2C)cc1OC,-6%[11.5 µM],13%,-10,44%,1
CCn1c(SCC(=O)Nc2ccccc2)nc2nc3c(cc2c1=O)COC(C)(C)C3,-6%,2%,-6,-25%,-5
CN(NS(=O)(=O)c1ccc(Cl)cc1)c1ncc(C(F)(F)F)cc1Cl,10%,3.2µM*,1,2.2µM*,5
Cc1ccc(CS(=O)Cc2ccc(C(=O)N3CCN(C4CCCCC4)CC3)o2)cc1 (stereo unspecified),x,-2%,1,3%,-16
SMILES,PKM2 activator,Gal4-VP16 FLuc,Six1-Eya2 blk,RORgamma inh,CtBP-E1A blk
CNC(=S)NNC(=O)c1sc2cc(C(F)(F)F)cnc2c1-c1cccnc1,0%,-2%,-11,18µM*,-7
COC(=O)c1ccc(C(=O)Nc2nnc(-c3cccnc3)o2)cc1,-2%,2.8µM*,x,2.5µM*,x
CC(C)c1ccc(S(=O)(=O)/N=C2/C=CC(=O)c3ccccc32)cc1,21%,18µM*,x,u,x
O=C(N/N=C/c1cccs1)c1ccc(NC(=O)c2ccccc2Cl)cc1,-10%,u,25,10µM*,2
CC1CCN(S(=O)(=O)c2ccc(C(=O)Nc3nnc(-c4ccncc4)o3)cc2)CC1,-2%,4µM*,-5,1.1µM*,-26
COCc1cc(S(=O)c2ccc(Cl)cc2)nc(C)n1 (stereo unspecified),3%,u,3,4.5µM*,2
Cc1ccc(C(=O)Nc2cccc3ccccc23)cc1,x,-6%,5,0%,x
CCOc1ccc(NC(=S)NC(=O)c2c(Cl)c(C)nn2C)c([N+](=O)[O-])c1,12%,u,-1,10µM*,6
c1cncc(CSc2nnc(-c3cccnc3)n2Cc2ccco2)c1,3%,0%,x,5%,x
OCCCNc1nc(-c2ccccc2)c2cc(Br)ccc2n1,x,8%,15,8%,-2
CCOc1ccc(/C=N/Nc2ccc(Cl)nn2)c(O)c1,-17%,2µM*,-22,1.6µM*,-30
Cc1cc(C)c(NC(=S)NC(=O)c2ccccc2)cc1C,x,x,7,x,-9
CCN(CC)c1ccc(C(=S)NCc2ccccc2)cc1,-7%,-4%,-9,u,x
CCC(C)[C@H]1CNC(=S)N1CCC12CC3CC(CC(C3)C1)C2 (stereo partly specified),-5%,2.8µM*,4,0.89µM*,4
S=c1[nH]nc(-c2ccco2)n1/N=C/C(Cl)=C/c1ccccc1,2%,11µM*,-9,4µM*,3
Cc1cc(-n2c(C)cc(C(=O)CSc3nc(N)cc(=O)[nH]3)c2C)no1,-2%,22µM*,-4,u,-12
O=C(NC(=S)N1CCN(c2ccc([N+](=O)[O-])cc2)CC1)c1ccc(F)cc1,-15%,1µM*,-9,1.1µM*,-9
CCCCn1c(SCC(=O)Nc2ccc(OC)cc2)nc2ccc(N3CCOCC3)cc2c1=O,4%,10µM*,-1,u,-7
CC(=O)c1c(C)[nH]c(C(=O)Nc2ccc(S(=O)(=O)N(C)C)cc2)c1C,7.1µM*,1%,5,0.22µM*,-21
C[C@@]12C=CC(=O)C=C1CC[C@@H]1[C@@H]2[C@H](O)C[C@]2(C)[C@@H]1CC[C@]2(O)C(=O)CO,x,-4%[17 µM],x,3%[16.9 µM],x
CN(NC(=S)Nc1ccc(OC(F)F)cc1)C(=S)Nc1ccc(OC(F)F)cc1,-1%,13µM*,1,-29%,10
NC(=S)Nc1cccc2cccnc12,-5%,-6%,4,u,0
O=C(Nc1nc2cc3c(cc2s1)OCO3)C1=COCCO1,-63%,4µM*,-3,4.5µM*,-15
CC(C)c1cccc(C(C)C)c1OCCCCCN1CCOCC1,x,x,-1,x,x
CCC(C)[C@H](NS(=O)(=O)c1ccc(C)cc1)C(=O)N1CCC(C(=O)N[C@@H](Cc2ccccc2)C(=O)O)CC1 (stereo partly specified),x,0%,2,-4%,3
